# Assay results taken from the supplement of paper PMC4166925.
# ± gives the standard deviation of the averaged measurements. Over roughly 33,000 sequences, “E-score (dimensionless, -0.5 to 0.5)” has its median near -0.049; the highest 2% begin near 0.37. The list comes from a sample in which the highest values are over-represented; it also holds similar and randomly drawn sequences.
# Tested on: T1, PmTbr T-box DNA-binding domain (GST fusion)
# T1 sequence: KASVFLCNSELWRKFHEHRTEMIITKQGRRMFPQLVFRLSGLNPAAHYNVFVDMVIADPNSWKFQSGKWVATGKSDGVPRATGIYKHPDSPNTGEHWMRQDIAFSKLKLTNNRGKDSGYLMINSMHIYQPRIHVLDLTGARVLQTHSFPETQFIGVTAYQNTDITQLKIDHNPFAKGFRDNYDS
# Assay: PBM E-score of 8-mer (E-score (dimensionless, -0.5 to 0.5)); Tbr is Tbrain of the sea star Patiria miniata (Pm) or the sea urchin Strongylocentrotus purpuratus (Sp); higher = stronger binding preference
# Conditions: the construct has about 5 more residues each side
# Outline: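 Primer extension turned Universal Agilent oligonucleotide arrays double-stranded. They were incubated with 200 nM protein in PBS (pH 7.5); the protein was a GST-fused Tbr T-box DNA-binding domain expressed in BL21 E. coli at 20 °C and purified on glutathione. Every ungapped 8-mer was scored from the scanned, quantified probe intensities, and the Universal PBM Analysis Suite gave each an enrichment E-score averaged over duplicate arrays.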
row,Sequence,PBM E-score of 8-mer
1,CTAGCACC,0.449 ± 0.006
2,CGAATCAC,0.124 ± 0.029
3,AATCGCGA,0.3771 ± 0.0028
4,AACCTTAG,-0.0923 ± 0.0088
5,CTGCTAAA,0.21 ± 0.071
6,TCACCCCA,0.277 ± 0.028
7,CGTGAGAA,0.349 ± 0.039
8,AATGTCAA,0.0345 ± 0.052
9,CTTGTCGC,0.277 ± 0.012
10,AGCTATCC,-0.334 ± 0.059
11,GATATCTA,-0.117 ± 0.025
12,CGGTGTTA,0.37 ± 0.0083
13,CAGACCCA,-0.0557 ± 0.00088
14,ACTCAAGT,-0.000135 ± 0.051
15,GAAATTAA,-0.113 ± 0.044
16,ATTGGCAC,0.385 ± 0.0064
17,GCGTGTAA,0.0292 ± 0.033
18,CGCACACC,0.325 ± 0.022
19,TCCTATAA,-0.189 ± 0.068
20,CTCACGCC,0.3929 ± 0.00041
21,CCACTTGC,0.158 ± 0.056
22,AAGCGTGG,0.0213 ± 0.089
23,TTGTTAAA,0.199 ± 0.035
24,GAGTGCAA,0.0826 ± 0.02
25,GTAAGCAA,-0.113 ± 0.031

row,Sequence,PBM E-score of 8-mer
1,CCCCTAGG,-0.0463 ± 0.05
2,GGTTGACA,0.3518 ± 0.0019
3,AGTATGCG,-0.0996 ± 0.096
4,CTGTGAAC,0.356 ± 0.0043
5,GCCATAGA,-0.0661 ± 0.067
6,ATCACCAG,-0.0506 ± 0.043
7,ATTAGGGG,-0.208 ± 0.071
8,CTTAAGGC,-0.0813 ± 0.065
9,CCTGGAAA,-0.133 ± 0.014
10,AGCACCAC,0.115 ± 0.054
11,TCCCAGCA,0.0248 ± 0.11
12,CCGGTGTA,0.0868 ± 0.027
13,CGGTATAC,-0.0592 ± 0.023
14,CGCTTGAG,-0.0499 ± 0.011
15,GACACTTA,0.3962 ± 0.0036
16,TAGTGTAA,0.185 ± 0.072
17,AATTCACG,0.365 ± 0.0071
18,ATACCTAA,0.0416 ± 0.058
19,GCACAGCC,-0.192 ± 0.031
20,GTCGCCAC,0.326 ± 0.0074
21,ACGGTGTC,0.26 ± 0.076
22,GTAGTCTA,-0.207 ± 0.03
23,CACACATA,0.365 ± 0.021
24,ATGGGCTC,-0.154 ± 0.16
25,CAAATACA,-0.164 ± 0.0057

row,Sequence,PBM E-score of 8-mer
1,GCCTCACA,0.224 ± 0.031
2,ATTAGGTG,0.374 ± 0.0089
3,ATTCGCGA,0.389 ± 0.0025
4,ACGTGTGC,0.174 ± 0.035
5,GGGTGAAA,0.0558 ± 0.043
6,CCGATCCG,-0.094 ± 0.017
7,CTGTTCTC,0.0542 ± 0.017
8,ATTCTCAG,0.0465 ± 0.077
9,CCGTTGGC,0.151 ± 0.01
10,GGCTAGAC,-0.231 ± 0.029
11,CACTTCCC,0.3321 ± 0.00048
12,CAGTGAGA,0.181 ± 0.028
13,ACCCAGTA,-0.234 ± 0.012
14,AGTTCGCC,0.0555 ± 0.091
15,ATCCCCAA,-0.227 ± 0.063
16,ATGTGTTC,0.156 ± 0.025
17,GTCCCCAA,-0.071 ± 0.1
18,AGGTGTAC,0.218 ± 0.043
19,ACCGTGTG,0.218 ± 0.0082
20,AAGGTGGT,0.3415 ± 0.002
21,ATCACAGC,0.211 ± 0.024
22,AGATTTTC,0.0361 ± 0.063
23,CATTCACA,0.385 ± 0.0049
24,ATGACACA,0.314 ± 0.0075
25,GATGACAC,0.36 ± 0.02

row,Sequence,PBM E-score of 8-mer
1,GTTTCACA,0.36 ± 0.027
2,CGAGTGCG,0.225 ± 0.033
3,CTCGCACC,0.4721 ± 0.0042
4,CACACACG,0.181 ± 0.059
5,CACAGCCG,-0.0675 ± 0.11
6,GACCTTGA,-0.166 ± 0.025
7,ACTCACCA,-0.0425 ± 0.12
8,AGTGCCAA,0.3809 ± 0.0024
9,CACCTGCG,0.429 ± 0.019
10,CATTAGAC,-0.177 ± 0.0077
11,TCTGTCAA,0.152 ± 0.039
12,ACCGCAGA,-0.332 ± 0.019
13,GGTGACCA,0.0575 ± 0.069
14,AATTGGCA,0.247 ± 0.036
15,CCCTTGGA,-0.13 ± 0.033
16,ACTGTCAT,0.163 ± 0.037
17,CCTAGCAC,0.3709 ± 0.0033
18,ACGGCTAC,-0.0169 ± 0.0055
19,ACCTCAAC,-0.0545 ± 0.07
20,GGTGCCAA,0.454 ± 0.006
21,AACTAGGC,-0.0964 ± 0.044
22,AGTGACAC,0.44 ± 0.0087
23,AGTTCACA,0.395 ± 0.0064
24,CGGCAAAC,-0.0247 ± 0.012
25,ATGATAAC,0.0197 ± 0.036

row,Sequence,PBM E-score of 8-mer
1,CTTCACAA,0.225 ± 0.058
2,GGCACCTA,0.412 ± 0.006
3,CCGGAGAA,-0.00469 ± 0.1
4,GGCGAGAA,0.339 ± 0.005
5,CACTTCCG,0.37 ± 0.013
6,GGTGAGGA,0.364 ± 0.018
7,CCTCGGTC,0.0608 ± 0.12
8,CCGGTTGC,-0.0645 ± 0.0032
9,ACACCCTC,0.429 ± 0.0062
10,ACCTCCGA,0.253 ± 0.033
11,CTGCCCTC,-0.067 ± 0.048
12,GAAGCTCC,-0.342 ± 0.041
13,CCAGGTAC,-0.105 ± 0.1
14,ATTCGCAA,0.298 ± 0.027
15,AATTGGAA,-0.0872 ± 0.056
16,ATTATCCG,-0.0296 ± 0.042
17,CACCTGGA,0.366 ± 0.025
18,GCTGACAC,0.398 ± 0.013
19,AAACTACT,0.0819 ± 0.0066
20,CCACACAA,0.0617 ± 0.024
21,GCTGCGAC,0.137 ± 0.0089
22,GAACACTC,0.0811 ± 0.024
23,TGTGCCAA,0.351 ± 0.013
24,CCTGTTGA,0.091 ± 0.045
25,CACAGGTA,0.163 ± 0.029

row,Sequence,PBM E-score of 8-mer
1,GCCGCTGA,-0.113 ± 0.074
2,AGCAAACA,0.0237 ± 0.023
3,ATTAGCAG,0.129 ± 0.045
4,AGAAGGTA,-0.2003 ± 0.00059
5,ATTTCGCA,0.378 ± 0.0045
6,CCTAACAA,0.184 ± 0.055
7,AACCTCCC,-0.0756 ± 0.12
8,ATACTTGG,-0.174 ± 0.046
9,CGCGAAAC,0.355 ± 0.0087
10,GTGCTAAA,0.435 ± 0.007
11,CACGTCCG,0.26 ± 0.0099
12,AGTGAGAA,0.421 ± 0.025
13,TAGTGTGA,0.446 ± 0.0044
14,ATCACGCC,0.372 ± 0.017
15,AATCGCGC,0.311 ± 0.024
16,AATAGACT,-0.175 ± 0.072
17,AAGTGTGG,0.3837 ± 0.00044
18,TGTGACAA,0.42 ± 0.028
19,GTTAAACA,0.00153 ± 0.043
20,CAGCGCTG,0.0573 ± 0.064
21,ATGCCAGC,-0.0462 ± 0.0027
22,ACCCTACG,0.0529 ± 0.027
23,AGAGTTCG,-0.201 ± 0.018
24,GTCGCCAA,0.288 ± 0.038
25,GGGACACC,0.216 ± 0.077

row,Sequence,PBM E-score of 8-mer
1,AGGTGTAT,0.328 ± 0.0044
2,CTGTTCAC,0.263 ± 0.012
3,GGTGAAAC,0.0805 ± 0.054
4,CTCGTCCC,-0.303 ± 0.016
5,CAATGTCG,0.119 ± 0.014
6,GCTCACAC,0.424 ± 0.01
7,CGCACCTC,0.46 ± 0.012
8,AGACACAT,0.184 ± 0.0023
9,AGAACACT,0.133 ± 0.04
10,CATCACAA,0.179 ± 0.006
11,AGACCTTG,-0.174 ± 0.013
12,ATTGTCAC,0.427 ± 0.016
13,AGATGTTC,0.0612 ± 0.07
14,TGGTGCAA,0.192 ± 0.012
15,AACACCGC,0.287 ± 0.0081
16,AGGCGACG,0.268 ± 0.0026
17,AACACCAC,0.3719 ± 0.0024
18,AAATGTGC,0.206 ± 0.049
19,ACTGTCAA,0.162 ± 0.028
20,ACCACCTC,0.341 ± 0.027
21,GGAGCTCA,-0.0734 ± 0.021
22,ATCACCTC,0.4197 ± 0.00045
23,ACGCGACG,0.237 ± 0.016
24,AGGAGGTG,0.428 ± 0.0078
25,GGGTGCAA,0.31 ± 0.0046

row,Sequence,PBM E-score of 8-mer
1,ATAACCAA,-0.112 ± 0.038
2,GTCGACAC,0.406 ± 0.013
3,CCGTGTCG,0.144 ± 0.045
4,TGCGAGAA,0.3906 ± 0.0012
5,ATACCCTG,-0.154 ± 0.04
6,ACTGTTAA,0.21 ± 0.045
7,CGTGCCAC,0.274 ± 0.03
8,AACCTCAG,-0.26 ± 0.042
9,ACTAGCAA,0.00762 ± 0.0026
10,TAGTGGGA,-0.0944 ± 0.019
11,AGGCGTGG,0.265 ± 0.016
12,GGTAAGTA,-0.0321 ± 0.051
13,AGAGTGTA,0.0538 ± 0.058
14,GCTGTTAC,0.0246 ± 0.042
15,TTGCTAAA,0.241 ± 0.078
16,AACACCCG,0.428 ± 0.0098
17,ATAACACC,0.465 ± 0.0066
18,CCACCCGC,0.0903 ± 0.013
19,CGAGGGAG,-0.0838 ± 0.048
20,GACAGGAA,0.08894 ± 0.00038
21,CTGACAGC,0.289 ± 0.011
22,TCCTCACA,0.3327 ± 0.0011
23,CACAACAC,0.387 ± 0.02
24,AATATAAA,-0.136 ± 0.075
25,ACACTTTA,0.338 ± 0.029

row,Sequence,PBM E-score of 8-mer
1,ATACTGAA,-0.116 ± 0.013
2,ATATACGA,-0.298 ± 0.059
3,CCCACCAA,-0.112 ± 0.048
4,CTTCCCCC,-0.166 ± 0.07
5,ATTAACAA,0.173 ± 0.14
6,AGATACTC,-0.119 ± 0.09
7,CGAATTCC,-0.164 ± 0.079
8,GCACACTA,0.102 ± 0.027
9,GTGTGAAC,0.4888 ± 0.0019
10,CCCACATA,-0.214 ± 0.08
11,ACAAGACC,0.0576 ± 0.017
12,CCCACAGG,0.0869 ± 0.067
13,CAGAACCA,-0.232 ± 0.018
14,CAGACCTG,-0.0919 ± 0.036
15,ACCACCAA,0.0394 ± 0.048
16,CGCGTGAA,0.398 ± 0.033
17,TATGGTGA,0.074 ± 0.043
18,CGCTCACC,0.0475 ± 0.083
19,CAGTGTTC,-0.0572 ± 0.047
20,CAACACCC,0.444 ± 0.015
21,CAATCTAC,-0.0883 ± 0.0018
22,GCAACAAC,0.0808 ± 0.019
23,GTGCGATA,0.4351 ± 0.0025
24,TTGAGAAA,0.0227 ± 0.14
25,GGATTAAC,0.0329 ± 0.085
